Measurements published in PubChem BioAssay (NCI).
This is part of a sample that, as a whole, favours compounds with a hit. Of some 83,000 tested, about 20% had one in any assay.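 Method: cells in 96-well plates; compound added at one concentration; 48 h incubation; percent growth measured; values under 10 scored active.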 Unmarked numbers belong to inactive results. The source made the active and inactive calls.

Assays:
Experiment in all cases: NCI-60 one-dose screen, 48 h (100 = growth as untreated, 0 = no growth, -100 = all killed)
Details in all cases: 10 µM unless noted
NCI-H23 lung = tested on: NCI-H23 lung
NCI-H226 lung = tested on: NCI-H226 lung
NCI-H322M lung = tested on: NCI-H322M lung
HOP-62 NSCLC = tested on: HOP-62 NSCLC
NCI-H460 lung = tested on: NCI-H460 lung
HOP-92 NSCLC = tested on: HOP-92 NSCLC
NCI-H522 lung = tested on: NCI-H522 lung
A549/ATCC NSCLC = tested on: A549/ATCC NSCLC
786-0 renal = tested on: 786-0 renal
COLO 205 colon = tested on: COLO 205 colon

| Compound | growth (NCI-H23 lung) | growth (NCI-H226 lung) | growth (NCI-H322M lung) | growth (HOP-62 NSCLC) | growth (NCI-H460 lung) | growth (HOP-92 NSCLC) | growth (NCI-H522 lung) | growth (A549/ATCC NSCLC) | growth (786-0 renal) | growth (COLO 205 colon) |
| --- | --- | --- | --- | --- | --- | --- | --- | --- | --- | --- |
| CC(=O)OCC1OC(OC2C(COC(C)=O)OC(OCCC[S-])C(OC(C)=O)C2OC(C)=O)C(OC(C)=O)C(OC(C)=O)C1OC(C)=O.[Au+].c1ccc(CN2[CH-]N(Cc3ccccc3)C(c3ccccc3)=C2c2ccccc2)cc1 (stereo not given) | 12.1% | 25.3% | 52% | 31.8% | 15% | -11.4% (active) | -30.8% (active) | 23.2% | 9.05% (active) | -37.4% (active) |
| COc1cc(C(C)c2ccc3c(ccn3C)c2)cc(OC)c1OC (stereo not given) | 29.3% | 67.2% | 42.8% | 29.4% | 2.89% (active) | 48.2% | 11.3% | 16.3% | 22.6% | -56.6% (active) |
| CN1CC=C(c2cc(NC(=O)Nc3ccc(Oc4ccnc(NC(=O)C5CC5)c4)c(F)c3)cc(C(F)(F)F)c2)CC1 | -14.8% (active) | 4.49% (active) | 7.64% (active) | -13.2% (active) | -5.88% (active) | -17% (active) | -49.8% (active) | -6.76% (active) | -6.75% (active) | -26.2% (active) |
| C(=C\c1cn(-c2ccccc2)nc1-c1ccccc1)/c1nnc(-c2c[nH]c3ccccc23)o1 | 51% | 57.3% | 80.3% | 38.9% | 14.1% | 60.2% | 61.5% | 46.7% | 40.6% | 31.8% |
| [2H]c1cc2c(c([2H])c1F)/C(=C/c1[nH]c(C)c(C(=O)NCCN(CC)CC)c1C)C(=O)N2 | 43.5% | 40.5% | 47.7% | 28.9% | 47.5% | 26.6% | 62.4% | 56.5% | 32.5% | 38.3% |
| Nc1cc(N)c(S(=O)(=O)O)cc1N=Nc1cc([N+](=O)[O-])ccc1O | 94.5% | 101% | 94.9% | 90.6% | 104% | 89.4% | 88.3% | 95.7% | 110% | 108% |
| Cc1cccc(NC(=O)c2sc3nc4c(cc3c2N)CN(Cc2ccccc2)CC4)c1C | 51.3% | 60% | 40.4% | 32.3% | 12.5% | 35.2% | 11.3% | 31.1% | 31.9% | -0.373% (active) |
| CCOC(=O)/C=C1\SC(=Nc2ccc(C#N)cc2)N(CCN2C(=O)/C(=C/C(=O)OCC)SC2=Nc2ccc(C#N)cc2)C1=O | 52% | 92.9% | 86.6% | 51.3% | 31.6% | 80.4% | 36.4% | 77.5% | 48.5% | 18.6% |
| O=C(O)c1cc(N=Nc2ccc(-c3ccc(N=Nc4c(S(=O)(=O)O)cc5ccc(Nc6ccccc6)cc5c4O)cc3)cc2)ccc1O | 92.6% | 116% | 94.5% | 94.6% | 113% | 114% | 89.7% | 104% | 106% | 114% |
| C=CCn1c(CN2CCN(c3cc4c(cc3F)c(=O)c(C(=O)O)cn4C3CC3)CC2)n[nH]c1=S | 104% | 110% | 88.6% | 99.8% | 108% | 104% | 87.9% | 101% | 95.6% | 102% |
| O=C1C(=O)c2c(nc3ccc(C(F)(F)F)cn23)-c2ccccc21 | -30.8% (active) | -96.6% (active) | -94.8% (active) | -97.5% (active) | -64.8% (active) | -77.9% (active) | -72.4% (active) | -51.4% (active) | -80.8% (active) | -78.9% (active) |
| COc1ccc(-c2cn(-c3ccc(Cl)cc3)c(=S)[nH]2)cc1OC | 89.6% | 63.2% | 57.4% | 38.4% | 37.9% | 81.8% | 49.4% | 72% | 1.85% (active) | 44.2% |
| COc1ccccc1N1CCN(CCCOc2ccc(C(=O)/C=C3/C(=O)Nc4ccccc43)cc2)CC1 | 45.3% | 53% | 88.7% | 38.2% | 66.4% | 18.2% | 65.9% | 76% | 45.7% | 65.5% |
| CN1CCN(C(=O)[C@@]2(C)CC[C@]3(C)CC[C@]4(C)C(=CC[C@@H]5[C@@]6(C)CC[C@H](OC(=O)c7cccnc7)C(C)(C)[C@@H]6CC[C@]54C)[C@@H]3C2)CC1 | 75.3% | 95.2% | 94.9% | 83.7% | 11.7% | 79.2% | 98.6% | 69.8% | 13% | 68.3% |
| O=C1CC(c2ccc(O)c(O)c2)Oc2cc(O)c([C@@H]3O[C@H](CO)[C@@H](O)[C@H](O)[C@H]3O)c(O)c21 (stereo not given in full) | 106% | 98.9% | 113% | 105% | 99.1% | 113% | 100% | 94.8% | 99.5% | 108% |
| NC(=N\N=C\c1ccccc1O)/C(N)=N/N=C/c1ccccc1O | 90.9% | 96% | 80.5% | 84.5% | 70.1% | 76.2% | 63.5% | 73.6% | 85.2% | 97.1% |
| CC(=O)Oc1ccc(O)cc1 | 95.2% | 106% | 97.2% | 113% | 108% | 98.3% | 33.3% | 91.6% | 110% | 120% |
| C=C(C)[C@@H]1CC[C@]2(C(=O)NCCCO)CC[C@]3(C)[C@H](CC[C@@H]4[C@@]5(C)CCCNC(C)(C)[C@@H]5CC[C@]43C)[C@@H]12 | 77.3% | 79.8% | 78.6% | 89.9% | 68.9% | 58.1% | 88% | 73.1% | 85.6% | -62.6% (active) |
| COc1ccc(-c2nc(C#N)c(NCC(c3ccco3)N3CCCC3)o2)cc1 (stereo not given) | 53.7% | 101% | 43.3% | 47.1% | 24.1% | 58.2% | 30.6% | 43.7% | 34% | 19.9% |
| CN(C)c1ccc(-c2ccc3[nH]c(=O)nc(-c4ccc(F)cc4)c3c2)cn1 | 56.2% | 68.3% | 68.2% | 48.2% | 21.6% | 56.1% | 14.9% | 39.6% | 30.4% | 39.6% |
| Cc1cc(O)cc(O)c1N=NC1=NCCS1 | 98% | 117% | 97.8% | 95.7% | 115% | 109% | 90.3% | 101% | 96.6% | 100% |
| Cc1c(C(=O)Nc2nc3ccccc3[nH]2)cnn1-c1ccccn1 | 101% | 104% | 111% | 107% | 103% | 135% | 76.2% | 86.3% | 107% | 126% |
| CCCS(=O)(=O)Nc1ccc(F)c(C(=O)c2c[nH]c3ncc(-c4ccc(OCCCC5CCCCN5)nc4)cc23)c1F (stereo not given) | 80.7% | 69.9% | 97.8% | 65.5% | 79.9% | 4.71% (active) | 59.5% | 83.5% | 78.7% | 2.52% (active) |
| CC1CCCN(CCCCCOc2ccc3oc4ccccc4c(=O)c3c2)C1 (stereo not given) | 75% | 104% | 76.9% | 91.3% | 75.5% | 90.2% | 67.4% | 68.7% | 69.8% | 36.1% |
| Cc1cnc(SCc2ccc(Cl)cc2)[nH]c1=S | 94.8% | 111% | 89.5% | 94.2% | 113% | 105% | 78.7% | 94.4% | 92.8% | 121% |
| C#C[C@@]1(O)[C@@H](CO)O[C@@H](n2cc(-c3ccco3)c3c(N)ncnc32)[C@@H]1O | 78.6% | 70.7% | 69.5% | 67.7% | 52.1% | 30% | 61.7% | 68.5% | 85.6% | 46.4% |
